Source: PubChem (National Center for Advancing Translational Sciences (NCATS))
KB-V1 MDR tox – KB-V1 MDR subline cytotoxicity. KB-V1 MDR cells viability, CellTiter-Glo, 72 h. 400,000 compounds, 3.4% hits. AID 1347076. Potency, µM (top dose mostly 46.1 µM), usual class: cytotoxic; also: nearly all actives have a fitted effect of over 60% in size
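Cytotoxicity toward P-gp-expressing KB-V1 cells was determined as loss of CellTiter-Glo luminescence after 72 h at 37 degrees C. Compounds were tested in quantitative HTS format across a concentration range, with curves fitted to normalized data.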
MCF10A rereplic – inducers of DNA re-replication in MCF 10A breast cells. MCF 10A DNA re-replication, Hoechst nuclear intensity, 48 h. Potency, µM (top dose mostly 46.1 µM), hits mostly activators. 350,000 compounds, 2.9% hits. AID 624296; also: nearly all actives have a fitted effect of over 50% in size
KB-3-1 tox – KB-3-1 parental cell cytotoxicity; KB-3-1 viability, CellTiter-Glo ATP luminescence, 72 h; Potency, µM (series often up to 46.1 µM), usual class: cytotoxic; 400,000 compounds, 1.4% hits; also: nearly all actives have a fitted effect of over 60% in size
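Using CellTiter-Glo luminescence, growth of non-resistant KB-3-1 adenocarcinoma cells is assessed 72 h after pin-tool compound addition at 37 °C. Normalized responses across the concentration series yield fitted curves.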
ELG1 repair inh – inhibitors of ELG1-dependent DNA repair in HEK293T cells. Potency, µM (titrated, usually from 46.1 µM), usual class: inhibitors. 330,000 compounds, 2.3% hits. HEK293T ELG1-luciferase reporter, luminescence, 16 h; DNA damage induced by 5-fluorouridine; also: nearly all actives have a fitted effect of over 55% in size
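Overnight (16 hr) co-exposure of 2,000 cells/well to 5-fluorouridine and compound at 37 °C preceded detection. Luciferase was quantified via ONE-Glo luminescence; loss of signal denotes inhibition.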
SW480 rerep – inducers of DNA re-replication in SW480 colon cancer cells. SW480 DNA re-replication, Hoechst DNA content imaging, 48 h. Potency, µM (top dose mostly 46.1 µM), actives largely listed as activators. 340,000 compounds, 1.8% hits. AID 624297; also: nearly all actives have a fitted effect of over 55% in size
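SW480 cells exposed to compounds for 48 hr at 37 C, 5% CO2, then Hoechst-stained 40 min. Nuclear DNA content imaged by fluorescence scanning (405 nm excitation, 500-530 nm emission); re-replication scored as increased high-intensity nuclei.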
A number is an active result; n = inactive; u = inconclusive; x = no result given; [ ] = dose if it differs, or a comment. Shown are actives, neighbours in structure and some others; about 8.1% of the full set was active somewhere. Calls follow the shape of the dose curve; as a rule, active = well fitted curve in the direction sought with a large enough effect; inconclusive = small, poorly fitted or top-dose-only effect, or another doubt; inactive = no such curve, though single readings can be large; an effect the other way counts as inactive or inconclusive.

SMILES	KB-V1 MDR tox	MCF10A rereplic	KB-3-1 tox	ELG1 repair inh	SW480 rerep
Cc1csc(SC(C)c2nc3scc(-c4ccccc4)c3c(=O)[nH]2)n1 (stereo not given)	9.2µM	u	u	u	n
O=C1CCCc2c1cc(C(=O)NCc1ccco1)c(=O)n2-c1ccc(Cl)cc1	16µM	n	u	n	n
CCn1ncc(CN2CCCC(C(=O)c3cccc(OC(C)C)c3)C2)c1C (stereo not given)	n	23µM	n	n	n
COCCN1C(=O)/C(=C/c2ccc(Oc3ccc([N+](=O)[O-])cn3)c(OC)c2)SC1=Nc1ccccc1	u	n	u	2.6µM	n
Cc1c(CNC(=O)c2nn3c(c2Cl)NC(c2ccccc2)CC3C(F)(F)F)cnn1C (stereo not given)	20.6µM	n	n	n	n
COC(=O)[C@@]1(Cc2ccccc2)[C@@H]2C(=CC(=O)[C@H]2CC(=O)C(=O)N(C)C)CN1C(=O)c1ccccc1	n	26µM	21µM	7.3µM	u
O=C(COc1ccccc1C(=O)NCc1ccccn1)Nc1ccc(Br)cc1	n	n	n	16.4µM	n
CCOc1ccc(CNC(=O)c2c(C)nn(-c3ccc(F)cc3)c2-n2cccc2)cc1	13µM	x	u	x	x
NC1=NC(=O)/C(=C\c2cc([N+](=O)[O-])ccc2Cl)S1	n	n	n	n	0.46µM
Cc1ccc(NC2SC(=O)N(Cc3cccc(C(=O)O)c3)C2=O)cc1 (stereo not given)	n	n	n	n	n
COc1ccc(CCN(C)Cc2ccc(C(=O)Nc3ccccc3)cc2)cc1OC	n	u	n	7.3µM	u
COc1ccc(CSCC(=O)N/N=C/c2ccc(OCC(=O)N3CCCCC3)cc2)cc1	n	21µM	n	n	u
O=C(Nc1ccccn1)c1ccc2ccccc2n1	n	n	n	u	n[9.22 µM]
CCOC(=O)c1ccc(NC(=O)Cn2ncc(Cl)c(Cl)c2=O)cc1	u	2.59µM	u	u	2.59µM
O=c1cc(-c2ccco2)oc2c1ccc1ccccc12	n	n	n	u	n
Cc1ccc(-c2cc(-c3ccccc3)nc(N/N=C/c3cccnc3)n2)cc1	u	9.2µM	n	x	u
CCOc1ccc(N(C)c2ccc(/C=C3/SC(=S)NC3=O)cc2)cc1	n	4.1µM	n	n	u
O=C(c1ncn[nH]1)N1CCN(c2nc(-c3ccccc3)cs2)CC1	n	n	n	n	u
O=C(NC(=S)N1CCN(C(c2ccccc2)c2ccccc2)CC1)c1ccc(S(=O)(=O)N2CCOCC2)cc1	21µM	n	n	u	n
CC(C)c1ccc(-n2cccc2/C=C2/C(=N)N3C=CSC3=NC2=O)cc1	21µM	23µM	u	16µM	u
C/C(=N\OC(=O)c1ccc(Cl)c(Cl)c1)c1sc(C)nc1C	n	n	n	n	n
S=C(NCc1ccco1)N1CCN(c2cccc(Cl)c2)CC1	n	n	n	n	n
Cc1ccc(-c2cc(C(=O)NCc3ccccn3)c3ccccc3n2)cc1C	14.6µM	5.8µM	u	u	u
Oc1cc(NCc2ccc(Cl)cc2)cc2cccnc12	n	n	16µM	n	n
CN(CC(=O)NCCc1ccccc1)S(=O)(=O)c1cccc2nsnc12	9.2µM	n	n	n	u
SMILES	KB-V1 MDR tox	MCF10A rereplic	KB-3-1 tox	ELG1 repair inh	SW480 rerep
COc1cc(OC)cc(C(=O)N2CCN(C(=O)COc3ccc(C)cc3)CC2)c1	u	x	n	x	x
CCCOc1cccc(C(=O)NC(=S)Nc2cccc(C(F)(F)F)c2)c1	n	n	n	n	u
Cc1ccc(C(C)C)c(OCCCN2CC(C)OC(C)C2)c1 (stereo not given)	n	n	n	n	n
Cc1nnc(NC(=O)CSc2nnc(CCNC(=O)c3ccccc3F)n2C)s1	n	n	n	n	n
Cn1c(=O)c2c(nc(CN3CCOCC3)n2CCCc2ccccc2)n(C)c1=O	n	n	n	n	n
CCCC[n+]1c(/C=C/c2ccc(N(C)C)cc2)sc2ccccc21	n	x	1.8µM	x	x
CCOC(=O)Cc1csc(NC(=O)C(NC(=O)C2CCC(C)CC2)C(C)C)n1 (stereo not given)	u	n	n	8.2µM	n
S=C(NCCc1ccccc1)Nc1cccc2cnccc12	8.2µM	n	4.11µM	1.46µM	n
CCCN(CCC)C(=O)Cc1ccc(F)cc1	n	n	n	n	n
